This excerpt belongs to a sample that is enriched for hits.
nsP2pro inh: CHIKV nsP2 protease inhibition, primary qHTS | Q8JUX6 | actives 1.1% (n = 31,000) | FRET peptide cleavage, nsP2pro, fluorescence 1 h | Potency, µM (doses to about 24.9 µM), for the others: top-dose activity change, negative = inhibition, actives largely listed as inhibitors; note: nearly all actives have a fitted effect of over 60% in size
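Purified recombinant nsP2pro (150 nM final) in 10 mM Tris-HCl pH 8.0 with 0.01% Tween 20 was preincubated 15 min at room temperature with compound (7 concentrations, up to 25 uM). FRET peptide 2 substrate (2.5 uM final) was then added; fluorescence was read after 1 h.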
CHIKV nsP2 cell: secondary cell-based test for CHIKV nsP2 protease inhibitors; Potency, µM (titrated, usually from 51.1 µM), for inactives: at the highest dose activity change, negative = inhibition, usual class: inhibitors; AID 1964100; cell-based CHIKV nsP2 protease reporter assay; actives 10% (n = 450); shares compounds with nsP2pro inh; note: nearly all actives have a fitted effect of over 70% in size
CHIKV NSP2 FL: inhibits full-length CHIKV NSP2 enzyme | Full-length CHIKV NSP2 protease enzymatic counterscreen | AID 1964101 | shares compounds with nsP2pro inh | actives 39% (n = 410) | Potency, µM (series often up to 50.7 µM), for inactives: at the highest dose activity change, negative = inhibition, most hits filed as inhibitors; note: nearly all actives have a fitted effect of over 65% in size
Furin counter: inhibits human furin in a CHIKV nsP2 protease selectivity counterscreen; Recombinant human furin enzymatic counterscreen, fluorogenic substrate; actives 6% (n = 410); shares compounds with nsP2pro inh; AID 1964102; Potency, µM (doses to about 50.6 µM), for the others: at the top dose activity change, negative = inhibition, usual class: inhibitors
nsP2 NS23 pep: blocks CHIKV nsP2 protease cleavage of endogenous NS2/3 peptide; shares compounds with nsP2pro inh; Purified CHIKV nsP2 protease, endogenous NS2/3 peptide cleavage; Potency, µM (doses to about 51 µM), without a hit: top-dose activity change, negative = inhibition, actives largely listed as inhibitors; actives 34% (n = 410); AID 1964103; note: nearly all actives have a fitted effect of over 55% in size
Papain cs: inhibits papain in a CHIKV nsP2 protease selectivity counterscreen. shares compounds with nsP2pro inh. purified papain protease activity, enzymatic inhibition. Potency, µM (top dose mostly 51 µM), without a hit: at the top dose activity change, negative = inhibition, most hits filed as inhibitors. actives 5% (n = 410)
nsP2pro conf qHTS: confirmation of CHIKV nsP2 protease inhibitors | shares compounds with nsP2pro inh | CHIKV nsP2 protease enzymatic activity, qHTS | Potency, µM (highest dose often 25.5 µM), for the others: top-dose activity change, negative = inhibition, hits mostly inhibitors | actives 43% (n = 410) | AID 1964105; note: nearly all actives have a fitted effect of over 75% in size
HCV NS3 4A cs: selectivity counter-screen for CHIKV nsP2 protease inhibitors: HCV NS3/4A. shares compounds with nsP2pro inh. HCV NS3/4A protease biochemical counterscreen. Potency, µM (titrated, usually from 50.9 µM), hits mostly inhibitors. actives 20% (n = 410); note: nearly all actives have a fitted effect of over 55% in size
An asterisk follows results filed as active; i = inactive; ? = inconclusive; ! = not active in a repeat; [ ] = remark or other dose. Calls come from the whole dose curve. % is set by controls: 0 for no effect and ±100 for the full control effect; potency is the fitted concentration of half-maximal effect.

SMILES | nsP2pro inh | others
CO[C@H]1C[C@H](O[C@@H]2[C@H](C)O[C@H](O[C@@H]3/C(C)=C/C[C@@H]4C[C@@H](C[C@]5(C=C[C@H](C)[C@@H](C6CCCCC6)O5)O4)OC(=O)[C@@H]4C=C(C)C(O)[C@H]5OC/C(=C\C=C\[C@@H]3C)[C@]54O)C[C@@H]2OC)O[C@@H](C)[C@@H]1O (stereo partly drawn) | -11%
CCN1C(=O)c2ccccc2Sc2ccc(NC(=O)c3cccc(C)c3)cc21 | -4%
CC1=Nc2cc(C(=O)NCCCN(C)C)ccc2Sc2ccc(F)cc21 | i
CCc1cc2c(cc1CC)CC(NCC(O)c1ccc(O)c3[nH]c(=O)ccc13)C2 (stereo not drawn) | 11%
Cc1cc(C)nc(NC(=S)N2CCN(c3ccccn3)CC2)c1 | -17%
O=C(Nc1ccc(N2CCN(CCOc3ccc(Cl)cc3)CC2)c(C(=O)O)c1)c1ccc(F)cc1 | 3.5µM* | CHIKV nsP2 cell=2%;CHIKV NSP2 FL=3.3µM*;Furin counter=?;nsP2 NS23 pep=8.2µM*;Papain cs=16%;nsP2pro conf qHTS=7.1µM*;HCV NS3 4A cs=2.1µM*
O=C(Nc1ccc(Cl)cc1)C1CCCN(C(=O)c2cccc(-c3ccco3)c2)C1 (stereo not drawn) | 7µM* | CHIKV nsP2 cell=?;CHIKV NSP2 FL=-19%;Furin counter=-8%;nsP2 NS23 pep=-24%;Papain cs=-16%;nsP2pro conf qHTS=?;HCV NS3 4A cs=i
CCOC(=O)c1noc2ncn(Cc3cccc(C#N)c3)c(=O)c12 | -13%
CCNC1(C(N)=O)CN(c2nc(C)nc3c(-c4ccc(Cl)cc4)c(-c4ccccc4Cl)nn23)C1 | -8%
CCCCCCCCCCCCCCCC(=O)OCC(=O)[C@@]1(O)[C@H](C)C[C@H]2[C@@H]3CCC4=CC(=O)C=C[C@]4(C)[C@@]3(F)[C@@H](O)C[C@@]21C | -5%
CC(C)CCC[C@@H](C)[C@H]1CC[C@H]2[C@@H]3CC=C4C[C@@H](O)CC[C@]4(C)[C@@H]3CC[C@]12C | 5%[10 µM]
Cc1cc(=O)oc2c3c(ccc12)OCN(Cc1ccccc1Cl)C3 | 32%
CCOC(=O)C1=C(C)NC(C)=C(C(=O)OCC)C1c1ccccc1/C=C/C(=O)OC(C)(C)C | -21%
Cc1noc(C2CN(C(=O)c3cc(-c4ccco4)[nH]n3)CC2c2ccccc2)n1 (stereo not drawn) | 10µM* | CHIKV nsP2 cell=8%;CHIKV NSP2 FL=8.2µM*;Furin counter=-9%;nsP2 NS23 pep=?;Papain cs=-13%;nsP2pro conf qHTS=9µM*;HCV NS3 4A cs=?
O=C(O)C(O)C(O)C(=O)O (stereo not drawn) | -6%
Cc1ccc(CNc2ncnc3ccc(-c4ccoc4)cc23)o1 | i
Cc1noc(C)c1-c1cc2c(cc(C)n2CCN(C)C)c(Nc2ccncn2)n1 | i
COc1ccc(N2CCN(C(=O)COc3cccc(-c4nnc5n4CCCC5)c3)CC2)cc1 | -15%
O=C1Nc2ccccc2/C1=C\c1ccc(O)c(Cl)c1 | i
O=C(NCc1ccc(Cl)cc1)c1c[nH]c2ncccc12 | i
O=C(NC1CCCCC1)N[C@H]1CO[C@H]2[C@@H]1OC[C@@H]2n1nnnc1-c1ccc2c(c1)OCO2 | 2.8µM* | CHIKV nsP2 cell=-11%;CHIKV NSP2 FL=18µM*;Furin counter=16µM*;nsP2 NS23 pep=16µM*;Papain cs=-2%;nsP2pro conf qHTS=4.5µM*;HCV NS3 4A cs=?
CCCS(=O)(=O)Nc1ccc2n(c1=O)C[C@H]1C[C@@H]2CN(C(=O)c2ccc(-c3ccccc3)cc2)C1 | ? | CHIKV nsP2 cell=-2%;CHIKV NSP2 FL=?;Furin counter=-8%;nsP2 NS23 pep=?;Papain cs=-8%;nsP2pro conf qHTS=-4%;HCV NS3 4A cs=?
CCCNC(=O)C1C(c2ccc(NC(=O)c3ccco3)cc2)OC(=O)N1Cc1ccccc1 (stereo not drawn) | -5%
CCOC(=O)c1ccoc1-c1ccc2ncnc(NCc3ncc[nH]3)c2c1 | -1%
O=C(CSc1ncc(S(=O)(=O)c2ccc(Br)cc2)c(=O)[nH]1)NCc1ccccc1Cl | 26%
SMILES | nsP2pro inh | others
Cc1cccc(-n2cnc3cc(C(=O)N4CCCC(C(F)(F)F)C4)ccc32)c1 (stereo not drawn) | i
Cc1ccc(C2N=C(Nc3nc4ccccc4o3)NC3=C2C(=O)CCC3)s1 (stereo not drawn) | i
C=C1C(=O)O[C@@H]2/C=C(/C)CC3C=C(C[C@H](OC(=O)/C(C)=C\C)[C@@H]12)C(=O)O3 (stereo partly drawn) | -30%
COc1ccc(C(=O)Nc2ccc(S(=O)(=O)N(Cc3ccccc3)c3ccccc3)cc2)cc1 | -7%
CCCS(=O)(=O)Nc1ccc(=O)n2c1[C@@H]1C[C@@H](CN(C(=O)c3ccc(OC)cc3)C1)C2 | -9%
c1cncc(CN2CCn3c(nnc3C3CCCNC3)C2)c1 (stereo not drawn) | ? | CHIKV nsP2 cell=7%
O=C(Nc1nc(-c2ccccc2)cs1)c1ccncc1NS(=O)(=O)c1cccc(Cl)c1 | i
O=C(Nc1nc(-c2ccccc2)cs1)c1ccncc1NS(=O)(=O)c1ccc(F)cc1Cl | i
O=C1c2ccccc2-c2c(NCCc3ccccc3)c(=O)[nH]c3cccc1c23 | 436%
COC(=O)c1ccc(O)c2ncc(-c3ccc(C(=O)N4CCN(C)CC4)cc3)cc12 | i
CC1=C2C[C@@]3(C)C(CCC[C@@H]3C)C(O)C2OC1=O (stereo partly drawn) | 9.9µM* | CHIKV nsP2 cell=-11%;CHIKV NSP2 FL=13µM*;Furin counter=-2%;nsP2 NS23 pep=?;Papain cs=?;nsP2pro conf qHTS=7.1µM*;HCV NS3 4A cs=i
O=C(NC1CCCc2c1cnn2-c1ccc(F)cc1F)c1ccccn1 (stereo not drawn) | 7.9µM*! | CHIKV nsP2 cell=9%;CHIKV NSP2 FL=-2%;Furin counter=-1%;nsP2 NS23 pep=15%;Papain cs=-5%;nsP2pro conf qHTS=12%;HCV NS3 4A cs=i
COc1cc(CCO)ccc1O[C@@H]1O[C@H](CO)[C@@H](O)[C@H](O)[C@H]1O | ? | CHIKV nsP2 cell=-6%[33.5 µM];CHIKV NSP2 FL=-27%[33.5 µM];Furin counter=8%[33.5 µM];nsP2 NS23 pep=-8%[33.5 µM];Papain cs=-7%[33.5 µM];nsP2pro conf qHTS=?;HCV NS3 4A cs=i
COc1ccc(Nc2ccc3c(n2)CN(Cc2ccccc2F)C(=O)CO3)cc1 | -2%[39.2 µM]
COc1ccc(NC(=O)N2C[C@@H]3C[C@H](C2)c2c(NC(=O)CSC)ccc(=O)n2C3)cc1 | -2%
Cc1cccc(CSc2nc3cccnc3n2Cc2ccc(C(=O)NCc3ccco3)cc2)c1 | -9%
CC1=C2CC3C(CCC3(C)O)C(C)(O)CC2OC1=O (stereo not drawn) | 55%
NC(=O)c1cccc2[nH]c(-c3ccc([C@@H]4CCCN4)cc3F)nc12 | -8%
COCCNC(=O)c1cc(-c2ccccc2OC)c2cccn2n1 | -32%[39.2 µM]
COc1ccc2nc(-c3ccccc3OCc3ccccc3)sc2c1 | 0%
O=C(O)c1ccc(-c2ccc3ncnc(NCCc4cnc[nH]4)c3c2)o1 | i
